# Data reported in PubChem BioAssay (NCATS).
# Results filed as inconclusive are left out. Activity calls are given as the source filed them. Unless noted, calls follow the shape of the dose curve; as a rule, active = well fitted curve in the direction sought with a large enough effect; inconclusive = small, poorly fitted or top-dose-only effect, or another doubt; inactive = no such curve, though single readings can be large; an effect the other way counts as inactive or inconclusive.
# How the values were obtained:
# [1] = target: Catechol O-methyltransferase (Homo sapiens) (UniProt P21964); assay: Confirmatory Screen for Target Class Profiling of Small Molecule Inhibitors of Methyltransferases (AID 1745852; calls by dose curve); conditions: MTase-Glo luminescence, SAH detection, recombinant enzyme; measured here: COMT max response; stronger effect = lower value
# Chain of Catechol O-methyltransferase (Homo sapiens) (P21964 whole entry, looked up): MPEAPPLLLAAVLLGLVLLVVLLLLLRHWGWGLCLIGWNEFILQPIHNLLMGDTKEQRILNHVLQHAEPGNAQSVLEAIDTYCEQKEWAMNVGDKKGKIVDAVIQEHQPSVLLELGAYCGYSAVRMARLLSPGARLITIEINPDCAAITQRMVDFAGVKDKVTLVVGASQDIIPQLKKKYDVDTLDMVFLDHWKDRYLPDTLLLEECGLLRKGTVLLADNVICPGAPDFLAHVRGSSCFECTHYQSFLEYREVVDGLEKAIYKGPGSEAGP
# [2] = target: Guanidinoacetate N-methyltransferase (Homo sapiens) (UniProt Q14353); assay: as above; conditions: MTase-Glo luminescence, SAH detection, recombinant enzyme; activity change, negative = inhibition: at 57.3 µM (top of the series) unless noted; series mostly up to 57.3 µM
# [3] = target: Nicotinamide N-methyltransferase (Homo sapiens) (UniProt P40261); assay: as above; conditions: MTase-Glo luminescence, SAH detection, recombinant enzyme; measured here: NNMT max response; stronger effect = lower value
# Chain of Nicotinamide N-methyltransferase (Homo sapiens) (P40261 whole entry, looked up): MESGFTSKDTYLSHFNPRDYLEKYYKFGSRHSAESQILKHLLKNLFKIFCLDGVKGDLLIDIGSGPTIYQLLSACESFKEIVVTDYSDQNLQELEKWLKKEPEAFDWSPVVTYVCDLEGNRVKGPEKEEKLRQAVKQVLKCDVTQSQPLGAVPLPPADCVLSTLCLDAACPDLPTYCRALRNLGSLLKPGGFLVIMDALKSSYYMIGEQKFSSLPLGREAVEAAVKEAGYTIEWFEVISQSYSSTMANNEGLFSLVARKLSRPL
# [4] = target: Phenylethanolamine N-methyltransferase (Homo sapiens) (UniProt P11086); assay: as above; conditions: MTase-Glo luminescence, SAH detection, recombinant enzyme; measured here: PNMT max response; stronger effect = lower value
# Chain of Phenylethanolamine N-methyltransferase (Homo sapiens) (P11086 whole entry, looked up): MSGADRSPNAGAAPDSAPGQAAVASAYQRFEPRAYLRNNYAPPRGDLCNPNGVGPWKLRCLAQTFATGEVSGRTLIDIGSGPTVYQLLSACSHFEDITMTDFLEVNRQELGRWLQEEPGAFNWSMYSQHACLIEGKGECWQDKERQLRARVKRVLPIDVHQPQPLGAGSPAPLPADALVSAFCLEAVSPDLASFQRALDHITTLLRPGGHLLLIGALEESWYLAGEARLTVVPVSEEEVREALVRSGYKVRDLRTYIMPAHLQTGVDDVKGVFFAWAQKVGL
# [5] = target: DNA repair nuclease/redox regulator APEX1 (Homo sapiens) (UniProt P27695); assay: qHTS Validation Assay for Inhibitors of the Human Apurinic/apyrimidinic Endonuclease 1 (APE1) (AID 1705;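 also: TAMRA fluorescence gain over two minutes as APE1 cuts a quenched THF abasic duplex; % is scaled to controls: 0 for no effect and ±100 for the full control effect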); conditions: purified APE1 endonuclease activity, fluorescence, titration; series mostly up to 57.1 µM
# Summary of the method: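 qHTS, 1536-well. APE1 + cpd 15 min RT → 50 nM TAMRA/BHQ-2 THF-abasic dsDNA substrate → kinetic fluorescence, 3 reads/60 s; delta(read3−read1) = reaction progress. No-enzyme buffer = negative control.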
# [6] = target: Endonuclease 4 (Escherichia coli (strain K12)) (UniProt P0A6C1); assay: Counterscreen for APE1 Inhibitors: qHTS Validation Assay for Inhibitors of Endonuclease IV (AID 1708); also: % is scaled to controls: 0 for no effect and ±100 for the full control effect; conditions: E. coli endonuclease IV, DNA cleavage fluorescence; series mostly up to 57.1 µM
# Summary of the method: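 Enzyme (2 nM) + compound, 15 min RT; add 50 nM TAMRA/BHQ-2 THF-site dsDNA; kinetic read ex525/em598, 3 reads/60 s; activity = read 3 − read 1. Buffer Tris pH 7.5, 50 mM NaCl, 2 mM MgCl2, DTT, Tween-20.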
# [7] = target: ATP-dependent DNA helicase Q1 (Homo sapiens) (UniProt P46063); assay: qHTS Validation Assay for Inhibitors of RecQ-Like Dna Helicase 1 (RECQ1) (AID 2353); conditions: recombinant RECQ1 helicase DNA unwinding assay; series mostly up to 25.6 µM;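 also: plate controls were DMSO vehicle for no effect and enzyme-free control for full effect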
# Summary of the method: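 RECQ1T1 50 nM; forked duplex (20 bp + 30-nt ss tails) 200 nM, ATP 2 mM final; pH 8.0, 2 mM MgCl2, 2.5 ug/ml poly(dI-dC); 15 min compound preincubation; discontinuous kinetic read over 2 h at RT.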
# [8] = target: Thyrotropin receptor (Homo sapiens) (UniProt P16473); assay: qHTS Assay for Antagonists of the Thyroid Stimulating Hormone Receptor (AID 488980); conditions: TSHR-expressing cells, cAMP antagonist read-out; series mostly up to 57.5 µM; also: 0% is about no effect
# Chain of Thyrotropin receptor (Homo sapiens) (P16473 whole entry, looked up): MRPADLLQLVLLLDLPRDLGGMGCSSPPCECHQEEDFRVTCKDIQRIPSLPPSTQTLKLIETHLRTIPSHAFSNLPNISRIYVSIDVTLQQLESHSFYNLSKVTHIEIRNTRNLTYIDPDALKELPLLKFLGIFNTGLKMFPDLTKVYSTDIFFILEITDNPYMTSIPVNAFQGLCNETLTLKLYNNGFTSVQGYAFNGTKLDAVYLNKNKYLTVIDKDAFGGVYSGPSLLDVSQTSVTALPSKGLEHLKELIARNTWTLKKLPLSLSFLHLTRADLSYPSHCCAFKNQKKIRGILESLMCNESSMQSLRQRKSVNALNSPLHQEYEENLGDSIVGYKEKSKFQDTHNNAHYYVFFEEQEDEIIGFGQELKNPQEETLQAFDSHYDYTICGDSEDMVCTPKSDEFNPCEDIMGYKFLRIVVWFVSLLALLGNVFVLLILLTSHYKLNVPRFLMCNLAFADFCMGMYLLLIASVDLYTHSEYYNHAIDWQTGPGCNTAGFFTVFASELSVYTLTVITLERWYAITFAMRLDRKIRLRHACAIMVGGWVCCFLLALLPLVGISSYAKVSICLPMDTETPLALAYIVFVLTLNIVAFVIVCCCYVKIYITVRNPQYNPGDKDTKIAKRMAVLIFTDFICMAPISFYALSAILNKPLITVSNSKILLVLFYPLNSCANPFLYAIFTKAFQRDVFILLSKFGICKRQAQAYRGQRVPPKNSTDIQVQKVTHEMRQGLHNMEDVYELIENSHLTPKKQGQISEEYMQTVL
# Summary of the method: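 Readout is cAMP by HTRF competition between cellular cAMP and cAMP-d2 for a cryptate-labelled antibody. Antagonism was assessed in TSHR-transfected HEK293 cells stimulated with 4 nM TSH (EC80, final) in the presence of RO 20-1724.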
# [9] = target: ATPase family AAA domain-containing protein 5 (Homo sapiens) (UniProt Q96QE3); assay: Validation screen for small molecules that inhibit ELG1-dependent DNA repair in human embryonic kidney (HEK293T) cells expressing luciferase-tagged ELG1 (AID 493107); conditions: HEK293T ELG1-luciferase level, luminescence, 5-fluorouridine co-treatment, 16 h; series mostly up to 46.1 µM;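 also: cells co-treated with the DNA-damaging agent 5-fluorouridine alongside compound; % is scaled to controls: 0 for no effect and ±100 for the full control effect; inhibitors lower the ELG1-luciferase luminescence signal; nearly all actives have a fitted effect of over 70% in size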
# Chain of ATPase family AAA domain-containing protein 5 (Homo sapiens) (Q96QE3 whole entry, looked up, the tested form may be a part): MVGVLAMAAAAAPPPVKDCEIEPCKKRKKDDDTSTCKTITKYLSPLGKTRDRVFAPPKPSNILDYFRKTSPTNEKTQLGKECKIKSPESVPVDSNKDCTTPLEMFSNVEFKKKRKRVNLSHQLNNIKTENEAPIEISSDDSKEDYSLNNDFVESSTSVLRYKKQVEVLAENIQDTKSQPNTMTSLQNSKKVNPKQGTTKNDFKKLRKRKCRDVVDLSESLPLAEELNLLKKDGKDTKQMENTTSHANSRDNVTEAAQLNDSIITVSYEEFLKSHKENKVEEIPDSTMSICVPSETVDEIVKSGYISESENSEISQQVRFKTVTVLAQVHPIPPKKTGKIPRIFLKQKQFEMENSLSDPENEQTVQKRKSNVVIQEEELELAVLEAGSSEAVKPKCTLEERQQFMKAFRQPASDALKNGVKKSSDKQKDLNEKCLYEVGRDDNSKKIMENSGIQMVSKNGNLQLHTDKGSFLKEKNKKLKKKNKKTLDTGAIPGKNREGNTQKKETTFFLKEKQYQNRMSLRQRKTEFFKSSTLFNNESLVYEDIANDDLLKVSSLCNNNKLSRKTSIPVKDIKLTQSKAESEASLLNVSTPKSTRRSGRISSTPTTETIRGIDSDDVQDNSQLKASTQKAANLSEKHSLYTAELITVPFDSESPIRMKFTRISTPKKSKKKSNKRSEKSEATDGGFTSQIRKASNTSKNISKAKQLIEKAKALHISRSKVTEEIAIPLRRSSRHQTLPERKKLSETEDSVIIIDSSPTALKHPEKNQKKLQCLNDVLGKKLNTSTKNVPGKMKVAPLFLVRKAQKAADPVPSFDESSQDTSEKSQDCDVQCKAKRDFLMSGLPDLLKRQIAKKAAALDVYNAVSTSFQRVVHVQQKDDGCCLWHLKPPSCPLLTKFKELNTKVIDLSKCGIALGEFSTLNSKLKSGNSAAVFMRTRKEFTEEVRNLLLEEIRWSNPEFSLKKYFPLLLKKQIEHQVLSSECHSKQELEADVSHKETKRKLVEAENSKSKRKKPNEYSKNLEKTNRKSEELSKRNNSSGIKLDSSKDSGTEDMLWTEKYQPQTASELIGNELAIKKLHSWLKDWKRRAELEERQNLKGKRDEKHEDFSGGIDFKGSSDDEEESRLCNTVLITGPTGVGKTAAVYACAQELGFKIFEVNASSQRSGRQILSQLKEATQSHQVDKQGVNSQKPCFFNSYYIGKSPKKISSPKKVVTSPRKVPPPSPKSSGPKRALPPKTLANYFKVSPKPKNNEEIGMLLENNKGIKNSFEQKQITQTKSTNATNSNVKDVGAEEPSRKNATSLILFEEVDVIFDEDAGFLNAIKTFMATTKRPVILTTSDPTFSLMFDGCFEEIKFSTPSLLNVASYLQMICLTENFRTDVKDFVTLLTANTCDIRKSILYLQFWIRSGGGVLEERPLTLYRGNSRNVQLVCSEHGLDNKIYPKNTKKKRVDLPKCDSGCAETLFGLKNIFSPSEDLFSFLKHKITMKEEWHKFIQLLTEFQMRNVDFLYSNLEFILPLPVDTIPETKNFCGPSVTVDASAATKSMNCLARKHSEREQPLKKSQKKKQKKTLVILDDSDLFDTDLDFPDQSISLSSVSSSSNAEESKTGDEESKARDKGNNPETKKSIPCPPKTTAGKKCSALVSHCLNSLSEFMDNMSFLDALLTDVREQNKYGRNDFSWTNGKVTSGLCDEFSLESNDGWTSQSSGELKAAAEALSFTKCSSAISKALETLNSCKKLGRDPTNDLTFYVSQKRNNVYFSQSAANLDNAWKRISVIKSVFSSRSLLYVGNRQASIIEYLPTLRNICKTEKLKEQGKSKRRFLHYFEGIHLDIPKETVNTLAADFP
# Summary of the method: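 Cells are dispensed in 1536-well format, then 5-fluorouridine and compound are pinned in. After a 16 hr incubation at 37 °C and 5% CO2, ONE-Glo is added and luciferase measured on a CCD imager.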
# [10] = target: Voltage-gated inwardly rectifying potassium channel KCNH2 (Homo sapiens) (UniProt Q12809); assay: qHTS Assay for Small Molecule Inhibitors of the Human hERG Channel Activity (AID 588834); conditions: U2OS BacMam hERG, FluxOR thallium flux fluorescence; series mostly up to 46.1 µM;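 also: potency is read from the fitted curve at half-maximal effect; lower thallium flux fluorescence means stronger hERG block; nearly all actives have a fitted effect of over 50% in size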
# Chain of Voltage-gated inwardly rectifying potassium channel KCNH2 (Homo sapiens) (Q12809 whole entry, looked up): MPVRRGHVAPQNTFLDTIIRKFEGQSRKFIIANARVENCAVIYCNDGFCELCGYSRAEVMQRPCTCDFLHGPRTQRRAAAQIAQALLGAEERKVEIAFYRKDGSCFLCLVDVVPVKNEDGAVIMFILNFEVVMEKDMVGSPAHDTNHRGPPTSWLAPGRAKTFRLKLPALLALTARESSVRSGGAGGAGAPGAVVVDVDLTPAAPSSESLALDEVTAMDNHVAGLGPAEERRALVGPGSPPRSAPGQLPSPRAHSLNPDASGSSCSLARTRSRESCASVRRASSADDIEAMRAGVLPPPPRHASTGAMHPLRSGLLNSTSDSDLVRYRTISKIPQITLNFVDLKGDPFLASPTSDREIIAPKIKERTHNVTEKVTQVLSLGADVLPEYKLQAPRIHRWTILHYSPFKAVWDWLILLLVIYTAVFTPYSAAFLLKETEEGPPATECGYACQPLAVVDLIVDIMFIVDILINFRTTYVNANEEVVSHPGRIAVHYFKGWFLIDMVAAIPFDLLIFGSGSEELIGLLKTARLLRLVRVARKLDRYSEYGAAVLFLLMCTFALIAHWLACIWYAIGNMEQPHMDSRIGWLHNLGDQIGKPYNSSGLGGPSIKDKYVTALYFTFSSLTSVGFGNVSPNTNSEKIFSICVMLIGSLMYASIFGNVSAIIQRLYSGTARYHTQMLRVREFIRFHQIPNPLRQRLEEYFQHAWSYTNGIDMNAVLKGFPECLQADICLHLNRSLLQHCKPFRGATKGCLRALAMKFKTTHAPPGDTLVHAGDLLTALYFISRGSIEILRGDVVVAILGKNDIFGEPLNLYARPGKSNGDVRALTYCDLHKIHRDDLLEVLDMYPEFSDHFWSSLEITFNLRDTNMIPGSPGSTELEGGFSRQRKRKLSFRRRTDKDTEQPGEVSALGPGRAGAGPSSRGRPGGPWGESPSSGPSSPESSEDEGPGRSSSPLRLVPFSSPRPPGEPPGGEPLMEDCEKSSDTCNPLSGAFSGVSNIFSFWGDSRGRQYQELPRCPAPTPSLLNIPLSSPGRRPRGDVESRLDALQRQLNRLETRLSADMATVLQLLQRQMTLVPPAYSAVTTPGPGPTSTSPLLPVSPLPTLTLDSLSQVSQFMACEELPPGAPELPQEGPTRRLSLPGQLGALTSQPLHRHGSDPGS
# Summary of the method: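 Step 1: BacMam hERG transduction of U2OS, 4 hrs RT. Step 2: overnight 37 °C, plate 2000 cells/well, 4 hr. Step 3: FluxOR load, compound 10 min, stimulate, read fluorescence.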
# [11] = target: Calcium and integrin-binding protein 1 (Homo sapiens) (UniProt Q99828); assay: Validation qHTS for Identification of Calcium Integrin Binding protein 1 (CIB1) Competitor (AID 1508618); conditions: CIB1-GST / FITC-alphaIIb peptide fluorescence polarization; series mostly up to 114 µM; also: % is scaled to controls: 0 for no effect and ±100 for the full control effect
# Chain of Calcium and integrin-binding protein 1 (Homo sapiens) (Q99828 whole entry, looked up): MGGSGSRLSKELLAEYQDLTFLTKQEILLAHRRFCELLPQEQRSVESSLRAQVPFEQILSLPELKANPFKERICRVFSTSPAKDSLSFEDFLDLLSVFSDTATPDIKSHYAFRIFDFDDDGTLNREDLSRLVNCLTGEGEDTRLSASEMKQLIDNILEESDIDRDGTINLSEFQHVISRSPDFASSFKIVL
# Summary of the method: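 CIB1-GST (1 uM final) incubated 15 min at room temperature with compounds (up to 114 uM), then FITC-labelled alphaIIb peptide (100 nM) added. FP read (Ex 480/Em 540) after 15 min, pH 7.4 buffer containing 5 mM CaCl2.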
# [12] = Primary qHTS for small molecule stabilizers of the endoplasmic reticulum resident proteome: Secreted ER Calcium Modulated Protein (SERCaMP) assay (AID 1508630); conditions: SH-SY5Y GLuc-SERCaMP (Gaussia luciferase released on ER calcium loss) secretion, thapsigargin, luminescence; series mostly up to 38.4 µM; also: % is scaled to controls: 0 for no effect and ±100 for the full control effect
# Summary of the method: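 The SH-SY5Y reporter protocol was run at 3 concentrations up to 38.3 uM (primary) or 11 concentrations (follow-up): 16 h compound, 100 nM thapsigargin for 4 h, then extracellular luciferase luminescence.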
# [13] = target: Thioredoxin reductase 1, cytoplasmic (Rattus norvegicus) (UniProt O89049); assay: qHTS Assay for Inhibitors of Mammalian Selenoprotein Thioredoxin Reductase 1 (TrxR1) (AID 488773); conditions: purified TrxR1 enzyme activity; Potency: inhibition; series mostly up to 57.1 µM;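 also: drop in NADPH fluorescence over an 8 min run after selenite addition; % is scaled to controls: 0 for no effect and ±100 for the full control effect; nearly all actives have a fitted effect of over 40% in size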
# Summary of the method: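 Inhibition is scored from the loss of NADPH fluorescence between first and last reads of an 8-min kinetic run. Selenite (400 uM) was the substrate, added after 15 min compound preincubation at room temperature.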
# [14] = qHTS for Inhibitors of ATXN expression: Validation (AID 588378); conditions: cell-based ATXN2 expression reporter assay, luminescence; series mostly up to 57.1 µM; also: % is scaled to controls: 0 for no effect and ±100 for the full control effect; nearly all actives have a fitted effect of over 75% in size
# Summary of the method: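 Compounds were pinned onto attached HEK293 cells carrying an ATXN2-firefly luciferase construct and incubated 24 hrs at 37 degrees C. Each well then received a fluorescent viability reagent followed by luciferase substrate for end-point luminescence.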
Structure (SMILES),activity [1],"activity change, negative = inhibition [2]",activity [3],activity [4],Potency [5],Potency [6],Potency [7],outcome [8],Potency [9],Potency [10],outcome [11],Potency [12],Potency [13],Potency [14]
O=C1NC(=O)/C(=C\c2ccc3c(c2)OC(F)(F)O3)S1,-3.87%,-2.97%,-7.77%,-2.73%,–,–,–,–,–,–,–,–,–,–
Oc1cc2c(c(Cl)c1O)CCNCC2c1ccccc1 (stereo not given),72.9%,2.7%,-10.3%,7.26%,inactive,inactive,inactive,inactive,inactive,2820 nM (active),inactive,inactive,–,–
CN1C2CCCC1CC(NC(=O)c1nn(C)c3ccccc13)C2 (stereo not given),1.32%,5.2%,0.961%,4.07%,–,–,–,–,inactive,–,inactive,inactive,inactive,inactive
